Source: PubChem BioAssay
SSB-PriA inh = inhibitors of Klebsiella pneumoniae PriA binding to SSB C-terminal tail, primary screen, biochemical, AlphaScreen. PriA–SSB C-terminal tail interaction (Klebsiella pneumoniae). AlphaScreen SSBct-PriA binding, biotinylated peptide. inhibition, % at 33 µM. 430,000 tested, 0.6% active; in the data active means inhibition mostly above about 37%, no sharp cut-off; inactive means mostly below about 20%;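 further: plate controls were negative control peptide for no effect and reference peptide for full effect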
BoNT F protease = BoNT/F light chain protease inhibitors, primary screen, biochemical, flow cytometry, MLPCN library; Botulinum neurotoxin type F light chain protease (Clostridium botulinum); Multiplex microsphere protease cleavage assay; inhibition, % at 10 µM; 360,000 tested, 0.22% active; in the data active means inhibition above about 35%, passing the limit was not always enough; inconclusive means no clear call, values can overlap the other calls; further: plate controls were buffer without enzyme for full effect and enzyme alone for no effect
Anthrax LF inh2 = Bacillus anthracis LF protease inhibitors, primary screen, biochemical, multiplex microsphere, MLPCN library; 360,000 tested, 0.12% active; AID 588501, 2011; inhibition, % at 10 µM; Lethal factor (Bacillus anthracis), P15917; multiplex microsphere protease cleavage assay; further: plate controls were buffer without enzyme for full effect and enzyme alone for no effect
Target sequence (P15917 whole entry, looked up): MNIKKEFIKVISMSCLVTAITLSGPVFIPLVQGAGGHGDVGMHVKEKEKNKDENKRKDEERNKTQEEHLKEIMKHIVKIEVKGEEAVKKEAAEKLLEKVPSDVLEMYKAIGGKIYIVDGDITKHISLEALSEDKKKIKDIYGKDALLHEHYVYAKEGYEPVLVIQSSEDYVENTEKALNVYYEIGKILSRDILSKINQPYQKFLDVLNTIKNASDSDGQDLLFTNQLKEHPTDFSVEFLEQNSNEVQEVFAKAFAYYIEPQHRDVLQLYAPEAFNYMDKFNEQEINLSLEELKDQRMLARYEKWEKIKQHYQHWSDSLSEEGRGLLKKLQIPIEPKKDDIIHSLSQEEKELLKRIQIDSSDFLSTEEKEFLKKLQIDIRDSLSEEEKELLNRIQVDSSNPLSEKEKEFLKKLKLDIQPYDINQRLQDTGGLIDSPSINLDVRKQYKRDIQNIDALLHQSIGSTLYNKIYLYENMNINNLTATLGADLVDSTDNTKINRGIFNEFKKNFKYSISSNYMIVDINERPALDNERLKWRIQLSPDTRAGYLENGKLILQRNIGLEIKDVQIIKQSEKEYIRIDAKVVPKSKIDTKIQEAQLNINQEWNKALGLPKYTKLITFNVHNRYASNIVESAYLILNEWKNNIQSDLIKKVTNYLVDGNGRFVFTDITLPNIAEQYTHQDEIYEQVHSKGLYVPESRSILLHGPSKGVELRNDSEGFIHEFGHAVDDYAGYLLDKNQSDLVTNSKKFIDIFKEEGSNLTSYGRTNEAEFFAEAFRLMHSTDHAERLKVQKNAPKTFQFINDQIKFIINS
BoNT A protease = BoNT/A light chain protease inhibitors, primary screen, biochemical, flow cytometry, MLPCN library; Botulinum neurotoxin type A light chain protease (Clostridium botulinum A str. ATCC 3502); multiplex microsphere protease substrate cleavage; inhibition, % at 10 µM; 360,000 tested, 0.17% active; further: plate controls were buffer without enzyme for full effect and enzyme alone for no effect
Autofluor counter = counter-screen for toxin protease inhibitors: compound fluorescence; AID 624483; fluorescence intensity (concentration not given with the values); 360,000 tested, 3.1% active; compound autofluorescence counterscreen, microsphere flow cytometry; hits give high values; in the data active means fluorescence intensity above about 16000; inconclusive means no clear call, values can overlap the other calls
* marks the source's active call; other numbers are inactive results; ? = inconclusive; . = no result given; + = active, no number. A selection: hits, their analogues and other compounds. The true share with any hit is near 3.1%. Unless noted, no stated cut-off is given here; in the data, active means inhibition above about 30%; inconclusive means no clear call, values can overlap the other calls; inactive means below that.

SMILES | SSB-PriA inh | BoNT F protease | Anthrax LF inh2 | BoNT A protease | Autofluor counter
COCCN1C(=O)/C(=C/c2ccc(N3CCCC3)cc2)SC1=S | -1.4 | 4.3 | 9.1 | 15.1 | 18513*
COc1ccc(/C=C\C(=O)Nc2cc(C)nn2-c2nc3c(cnn3-c3ccccc3)c(=O)[nH]2)cc1OC | -11.0 | . | . | . | .
CC1(C(=O)NC2CCCCC2)CCC(=O)N1C1CCN(Cc2ccccc2)CC1 (stereo unspecified) | . | -4.8 | -5.9 | -0.3 | 4226
Cc1cc(NCCCn2ccnc2)n2ncc(-c3ccc(Cl)cc3)c2n1 | 42.6* | -1.6 | -7.8 | ? | 22244*
COc1cccc(-n2nnc3c(=O)n(Cc4ccc(Cl)cc4)cnc32)c1 | -2.5 | -0.8 | 0.1 | -1.1 | 21157*
COCC(=O)NC1CCN(c2nc(-c3cccnc3)cs2)CC1 | -1.0 | . | . | . | .
O=C(Cn1cc(S(=O)(=O)N2CCOCC2)ccc1=O)Nc1ccc(F)cc1Cl | -25.0 | . | . | . | .
CCOc1ccc(N/C=C/C(=O)c2ccc(C)cc2)c([N+](=O)[O-])c1 | . | 1.6 | 0.7 | 0.5 | 2449
CSc1nc(N2CCOCC2)c2ccccc2n1 | -13.2 | -0.3 | -0.3 | -0.8 | 23367*
CCCCN(CCCC)c1nc(OC)nc(-n2nnc(C(C)=O)c2C)n1 | -43.5 | -7.6 | -2.4 | 0.5 | 3058
Cc1c(NC(=O)C(C)Sc2nccn2C)c(=O)n(-c2ccccc2)n1C (stereo unspecified) | -7.2 | -4.3 | 1.1 | 0.4 | ?
CCOc1ccc(-c2noc(CCC(N)=O)n2)cc1OCC | -3.1 | -3.9 | -2.0 | -3.0 | 21943*
Cc1ccc(CSCC(=O)Nc2ccc3c(c2)OCO3)cc1 | -1.7 | -1.2 | -4.8 | 0.2 | 22179*
C=CCn1c(SCc2c(C)noc2C)nc2sc3c(c2c1=O)CCCCC3 | 4.9 | -6.3 | -1.0 | -1.7 | 24051*
COc1ccc(C2=NOC(C(=O)NC3CCCCC3)C2)cc1OC (stereo unspecified) | -6.4 | 3.4 | -1.7 | 0.3 | 23218*
CC1CCc2c(sc(NC(=O)COC(=O)c3ccccc3NCc3ccco3)c2C#N)C1 (stereo unspecified) | -7.5 | -2.4 | -9.3 | -0.7 | 22501*
O=C(Cc1ccc(-n2c(=O)[nH]c3ccsc3c2=O)cc1)N1CCC(N2CCCCC2)CC1 | -3.0 | . | . | . | .
COc1ccc(N(CC(=O)Nc2ccc(OC)c(Cl)c2)S(=O)(=O)c2c(C)noc2C)cc1 | -1.4 | 2.2 | -11.1 | 2.4 | 20070*
CCOC(=O)Cc1csc(NC(=O)c2coc(NC(=O)c3ccsc3)n2)n1 | -1.0 | . | . | . | .
CC(C)N1CCc2c(sc(NC(=O)c3ccc4ccccc4c3)c2C(N)=O)C1 | -21.9 | -3.5 | -1.9 | 1.8 | 6180
O=C(c1ccco1)N1CCN(C(=O)c2sccc2-c2ccccc2)CC1 | -12.2 | -1.8 | -1.8 | -0.9 | 20729*
c1ccc(C2=Nn3c(nnc3-c3cccnc3)SC2)cc1 | -16.5 | 7.0 | 1.0 | 4.5 | 22262*
COc1ccc(-c2cn3c(C)c(C(=O)N(C)c4ccccc4)sc3n2)cc1 | 38.0* | . | . | . | .
Cc1ccc(C)c(C(=O)CSc2cccc3cccnc23)c1 | 107.5* | . | . | . | .
O=c1[nH]c(=S)c2c(n1Cc1ccncc1)CCCC2 | 3.0 | . | . | . | .
SMILES | SSB-PriA inh | BoNT F protease | Anthrax LF inh2 | BoNT A protease | Autofluor counter
CC(C)(C)c1ccc(-c2nc(C=O)c3ccccn23)cc1 | -25.9 | 20.8 | 20.6 | ? | 18863*
Cn1c(=O)c2c(nc(NCCCN3CCOCC3)n2Cc2ccc(Cl)cc2)n(C)c1=O | -12.5 | -8.4 | ? | 2.0 | ?
CCCC(=O)Nc1ccc2oc(-c3ccc(OC)c(Br)c3)nc2c1 | -6.1 | 3.3 | -5.7 | 2.9 | 21634*
CC(C)(C)c1ccccc1NC(=O)c1cccnc1 | -5.7 | -3.3 | 0.1 | ? | 16565*
COc1cccc2sc(N3CC(OC(=O)c4cnc5ccccc5n4)C3)nc12 | 7.0 | . | . | . | .
COc1ccccc1C(O)P(=O)(OC(C)C)c1ccc(N(C)C)cc1 (stereo unspecified) | -1.5 | -1.7 | -1.1 | 2.0 | 15735
CCCCOC(=O)CCc1nc2ccccc2[nH]c1=O | -1.8 | 12.3 | 2.6 | 9.0 | 18710*
O=c1cc(-c2ccccc2)nc(SCc2nc(-c3cccc(Cl)c3)no2)[nH]1 | 3.0 | . | . | . | .
CCOC(=O)C(C)Sc1ncc(OC)c(=O)[nH]1 (stereo unspecified) | -9.4 | 30.4 | 6.3 | 4.0 | 3869
O=C(Nc1ccccc1)c1ccccc1OCC(O)CN1C(=O)c2ccccc2S1(=O)=O (stereo unspecified) | 0.4 | 5.0 | -6.9 | -0.2 | 10064
N#Cc1ccc(Oc2nc(C(N)=O)cc(-c3ccccc3)n2)cc1 | 4.3 | -7.7 | -1.5 | -4.7 | 24851*
Nc1cc(=O)[nH]c(=S)n1-c1cccc(C(F)(F)F)c1 | -16.6 | -2.1 | -5.2 | -0.4 | 16135*
Cn1c(=O)[nH]c(=O)c2c1nc(CN1CCN(c3cccc(Cl)c3)CC1)n2CCN1CCOCC1 | -15.2 | 7.6 | 2.6 | ? | 20987*
COc1ccc(NC(=S)NCCc2ccccc2OC)c(OC)c1 | 12.9 | -0.9 | -7.8 | -0.2 | 16398*
O=C(Cc1cccc2ccccc12)NNc1ncnc2c1cnn2-c1ccc(F)cc1 | 1.0 | . | . | . | .
COc1ccc(Nc2nc(NC(C)(C)C)nc(N3CCOCC3)n2)c(OC)c1 | 15.9 | -2.6 | -0.2 | 0.4 | 2027
COc1ccc(NC(=O)CN2CCN(S(=O)(=O)c3ccc(Cl)cc3)CC2)cc1 | -4.1 | -3.0 | 0.2 | -1.6 | 22877*
COc1ccccc1NC(=O)CSc1nnc(-c2ccncc2)n1Cc1ccco1 | 55.8* | . | . | . | .
Cc1nnc2ccc(N3CCC4(CC3)OCCO4)nn12 | -25.9 | 2.0 | -1.4 | ? | 23146*
CCC(C)(C)n1nnnc1C(c1cc2cc(C)ccc2[nH]c1=O)N1CCCc2ccccc21 (stereo unspecified) | 5.5 | -4.3 | -2.2 | 1.1 | 10565
COc1cc(OC)c2c(-c3ccccc3)cc(=O)oc2c1C(CCN1CCOCC1)c1ccc(N(C)C)cc1 (stereo unspecified) | 38.9* | -5.8 | -5.9 | -0.1 | 3887
O=C(CN1CCCCCC1)N1c2ccccc2C=Cc2ccccc21 | -19.9 | 2.0 | 0.7 | ? | 19591*
CCN(CC)CCn1c(=S)[nH]c2cc3c(cc2c1=O)OCO3 | -14.4 | -2.3 | -1.0 | ? | 23550*
CCC(OC(=O)CCc1nc2ccccc2[nH]c1=O)C(=O)c1ccccc1 (stereo unspecified) | -2.3 | -7.8 | -4.0 | -2.7 | 17407*
COc1cc(NC(=O)c2cc3nc(C4CC4)cc(C(F)(F)F)n3n2)c(OC)cc1Cl | -11.3 | -2.9 | -2.6 | -3.5 | 24788*
SMILES | SSB-PriA inh | BoNT F protease | Anthrax LF inh2 | BoNT A protease | Autofluor counter
CCS(=O)(=O)N1Cc2ccccc2CC1C(=O)Nc1ccc(F)cc1 (stereo unspecified) | -12.2 | 1.5 | 0.6 | -0.8 | 4736
Nc1nnnn1/N=C/c1ccccc1OCc1ccc(Cl)cc1Cl | . | 2.0 | -0.4 | 3.2 | 22215*
CCn1c(CCc2ccccc2)nnc1SCC(N)=O | 3.8 | 37.3* | 28.1 | 3.9 | 3042
CC(C)n1c(N2CCCC2)nc2c1c(=O)[nH]c(=O)n2C | -8.8 | -11.6 | 0.1 | 0.7 | 3676
COCCCNC(=S)N/N=C/c1ccccc1O | . | ? | -18.8 | 1.5 | 4308
CCOc1ccc(-c2cc(CCCC(=O)NCCc3ccc(OC)c(OC)c3OC)no2)cc1 | -10.8 | -0.8 | -1.7 | 0.5 | 22608*
